Unmarked numbers belong to inactive results. Inconclusive results are not listed. A call without a number means that no potency is given here. The source made the active and inactive calls. Unless noted, the call rests on the fitted dose curve; in most records, active means well fitted curve in the direction sought with a large enough effect in the repeat runs; inconclusive means weak or mixed curves; inactive means no such curve, though single readings can be large; an effect the other way counts as inactive or inconclusive.
Experiments:
[1] = target: Progesterone receptor (Homo sapiens) (UniProt P06401); assay: qHTS assay to identify small molecule agonists of the progesterone receptor (PR) signaling pathway (AID 1346784; calls by dose curve; further: nearly all actives have a fitted effect of over 30% in size)
Progesterone receptor (Homo sapiens), sequence (P06401 whole entry, looked up): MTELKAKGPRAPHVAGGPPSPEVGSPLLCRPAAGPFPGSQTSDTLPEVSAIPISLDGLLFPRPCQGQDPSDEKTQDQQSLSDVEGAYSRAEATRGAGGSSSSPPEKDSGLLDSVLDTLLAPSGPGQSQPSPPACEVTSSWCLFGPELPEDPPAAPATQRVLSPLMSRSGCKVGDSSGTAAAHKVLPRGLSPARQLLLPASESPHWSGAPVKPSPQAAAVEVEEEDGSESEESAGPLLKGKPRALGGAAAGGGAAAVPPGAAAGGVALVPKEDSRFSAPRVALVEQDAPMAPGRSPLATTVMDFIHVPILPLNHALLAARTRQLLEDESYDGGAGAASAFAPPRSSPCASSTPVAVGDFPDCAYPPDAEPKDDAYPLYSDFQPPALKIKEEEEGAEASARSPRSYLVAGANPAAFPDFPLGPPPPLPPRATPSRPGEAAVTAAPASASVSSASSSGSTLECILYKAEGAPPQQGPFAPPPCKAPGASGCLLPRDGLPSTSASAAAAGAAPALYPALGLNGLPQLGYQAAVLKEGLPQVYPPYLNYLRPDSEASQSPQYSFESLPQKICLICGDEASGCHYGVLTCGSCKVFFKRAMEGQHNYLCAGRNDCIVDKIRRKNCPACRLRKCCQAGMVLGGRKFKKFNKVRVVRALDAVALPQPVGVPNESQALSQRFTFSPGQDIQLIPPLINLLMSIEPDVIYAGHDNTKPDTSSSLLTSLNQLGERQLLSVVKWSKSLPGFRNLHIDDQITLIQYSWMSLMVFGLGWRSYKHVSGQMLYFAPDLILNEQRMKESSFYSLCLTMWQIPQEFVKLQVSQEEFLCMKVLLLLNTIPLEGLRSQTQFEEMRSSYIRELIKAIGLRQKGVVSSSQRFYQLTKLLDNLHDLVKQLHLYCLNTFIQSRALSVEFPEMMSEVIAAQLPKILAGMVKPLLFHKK
Outline: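 Reporter assay, GripTite PR-UAS-bla HEK 293T cells: 16 hr exposure to DMSO-dissolved compounds at 37C, 5% CO2, in steroid-depleted (2% charcoal-stripped FBS) medium; beta-lactamase measured by FRET fluorescence.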

[2] = target: Progesterone receptor (Homo sapiens) (UniProt P06401); assay: qHTS assay to identify small molecule antagonists of the progesterone receptor (PR) signaling pathway (AID 1346795; active means well fitted inhibition curve with a large enough effect in the signal ratio in the repeat runs, not every such curve was filed as active; the % refers to the signal ratio)
Outline: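 Stimulus R5020 at 1 nM final; cells HEK293T PR-UAS-bla; medium with 2% charcoal-stripped FBS; compound exposure 16 hr at 37C, 5% CO2; detection by FRET beta-lactamase substrate, 2 hr, room temperature.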

[3] = qHTS assay to identify small molecule antagonists of the progesterone receptor (PR) signaling pathway - cell viability counter screen (AID 1346798); further: series mostly up to about 92 µM; nearly all actives have a fitted effect of over 50% in size
Outline: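 In the same plates used for the beta-lactamase readout, cell viability of compound- and R5020-treated PR-UAS-bla HEK293T cells (16 hr, 37C) was assessed by CellTiter-Glo luminescence.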

[4] = qHTS assay to identify small molecule agonists of the progesterone receptor (PR) signaling pathway - cell viability counter screen (AID 1346799; calls by dose curve; further: nearly all actives have a fitted effect of over 45% in size)
Outline: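 Multiplexed viability read: CellTiter-Glo luminescence, 30 min RT, following LiveBLAzer FRET measurement on PR-UAS-bla HEK293T cells exposed to compounds 16 hr.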

[5] = qHTS assay to identify small molecule antagonists of the TGF-beta/Smad signaling pathway - cell viability counter screen (AID 1346824); further: nearly all actives have a fitted effect of over 50% in size
Outline: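 SBE-bla HEK 293T cells were plated overnight at 37 C, then given compounds in DMSO plus TGF-beta1 (added as 0.25 ng/mL solution) for 5 hr. After the bla read, CellTiter-Glo was added to the same wells and luminescence read after 30 min at room temperature.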

[6] = qHTS assay to identify small molecule agonists of the TGF-beta/Smad signaling pathway - cell viability counter screen (AID 1346829); further: top concentration of the series differs between compounds; nearly all actives have a fitted effect of over 45% in size
Outline: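 After overnight seating at 37 C and 5% CO2, reporter cells got compounds for 5 hr and FRET substrate for 2 hr; cell viability then came from CellTiter-Glo luminescence.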

[7] = qHTS assay to identify small molecule agonists of the TGF-beta/Smad signaling pathway (AID 1346859; active means well fitted activation curve with a large enough effect in the signal ratio in the repeat runs, not every such curve was filed as active; the % refers to the signal ratio; further: series mostly up to about 77 µM)
Outline: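 Screening used HEK 293T SBE-bla cells at 4,000/well. Test agents: 5 hr, 37 C. Detection: FRET substrate, 2 hr RT, then excitation 405 nm with emissions at 460 and 530 nm.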

[8] = Human pregnane X receptor (PXR) small molecule agonists, qHTS cell viability counter screen (AID 1346977); further: nearly all actives have a fitted effect of over 50% in size
Outline: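 In each well, the PXR reporter HepG2 line was checked for viability: CellTiter-Fluor reagent added 23hr post-dosing, fluorescence read after 1hr incubation at 37C.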

[9] = Caspase-3/7 induction in CHO-K1 cells by small molecules, qHTS cell viability counter screen (AID 1346979); further: nearly all actives have a fitted effect of over 35% in size
Outline: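 Following a 5hr settling period, CHO-K1 cells at 1,500 per well received DMSO-dissolved compounds. Cell viability was quantified 16hr later by CellTiter-Fluor fluorescence, measured after 1hr with reagent at 37C.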

[10] = Caspase-3/7 induction in CHO-K1 cells by small molecules, qHTS assay (AID 1346980); further: nearly all actives have a fitted effect of over 15% in size
Outline: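 Wild-type cells were seeded at 1,500 per well and settled 5 hr at 37 C, 5% CO2, then exposed to DMSO-dissolved compounds for 17 hr. Caspase-Glo 3/7 reagent was added, and luminescence was read after 30min at room temperature.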

[11] = Caspase-3/7 induction in HepG2 cells by small molecules, qHTS cell viability counter screen (AID 1346981); further: series mostly up to about 92 µM; nearly all actives have a fitted effect of over 30% in size
Outline: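 Wild-type HepG2 cells, 2,000/well, settled 5 hr at 37 C, 5% CO2 before compound addition. Viability read by CellTiter-Fluor fluorescence, reagent added after 16 hr compound exposure, then 1 hr at 37C, in the same wells as the caspase read.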

[12] = target: Nuclear receptor subfamily 1 group I member 2 (Homo sapiens) (UniProt O75469); assay: Human pregnane X receptor (PXR) small molecule agonists, qHTS assay (AID 1346982); further: nearly all actives have a fitted effect of over 35% in size; further: potency means the concentration at half of the fitted maximal effect
Nuclear receptor subfamily 1 group I member 2 (Homo sapiens), sequence (O75469 whole entry, looked up): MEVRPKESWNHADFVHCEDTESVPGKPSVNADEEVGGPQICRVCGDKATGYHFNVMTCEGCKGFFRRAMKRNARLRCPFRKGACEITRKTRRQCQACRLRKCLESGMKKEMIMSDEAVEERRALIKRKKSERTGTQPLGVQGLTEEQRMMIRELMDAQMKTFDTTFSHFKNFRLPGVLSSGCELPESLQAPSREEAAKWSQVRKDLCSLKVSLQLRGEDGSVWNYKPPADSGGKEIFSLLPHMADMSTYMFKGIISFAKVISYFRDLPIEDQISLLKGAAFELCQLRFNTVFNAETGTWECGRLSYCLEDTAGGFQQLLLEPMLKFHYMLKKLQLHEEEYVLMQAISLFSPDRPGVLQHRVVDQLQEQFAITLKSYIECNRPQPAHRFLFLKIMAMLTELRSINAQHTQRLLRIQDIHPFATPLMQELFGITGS
Outline: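 PXR-Luc HepG2 reporter cells (CYP3A4-driven luciferase) in 5% charcoal-stripped FBS medium, plated 5 h before compound addition, then treated 24 h at 37C. Luciferase read by ONE-Glo luminescence after 30 min at room temperature.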

[13] = target: Cytochrome P450 2C19 (Homo sapiens) (UniProt P33261); assay: Cytochrome P450 Family 2 Subfamily C Member 19 (CYP2C19) small molecule antagonists: luciferase reporter qHTS assay (AID 1671197); further: nearly all actives have a fitted effect of over 65% in size; further: potency means the concentration at half of the fitted maximal effect
Cytochrome P450 2C19 (Homo sapiens), sequence (P33261 whole entry, looked up): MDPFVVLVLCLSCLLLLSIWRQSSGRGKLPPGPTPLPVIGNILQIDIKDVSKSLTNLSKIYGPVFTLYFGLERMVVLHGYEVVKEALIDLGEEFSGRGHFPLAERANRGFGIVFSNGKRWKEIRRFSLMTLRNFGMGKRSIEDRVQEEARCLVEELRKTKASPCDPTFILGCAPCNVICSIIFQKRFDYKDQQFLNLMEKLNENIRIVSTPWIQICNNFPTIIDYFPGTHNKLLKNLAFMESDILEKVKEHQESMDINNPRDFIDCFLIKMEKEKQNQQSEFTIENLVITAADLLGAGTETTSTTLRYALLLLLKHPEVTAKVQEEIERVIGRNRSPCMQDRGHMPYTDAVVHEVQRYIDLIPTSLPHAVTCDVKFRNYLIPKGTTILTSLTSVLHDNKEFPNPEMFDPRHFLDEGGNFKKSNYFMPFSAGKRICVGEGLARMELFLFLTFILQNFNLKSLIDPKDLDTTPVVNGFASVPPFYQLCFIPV
Outline: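 Inhibition of CYP2C19 was scored from loss of luminescence in a P450-Glo proluciferin substrate assay, NADPH-started and run 1 h at 37C, with ketoconazole as positive control.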

[14] = Caspase-3/7 induction in HepG2 cells by small molecules, qHTS assay (AID 1346978); further: nearly all actives have a fitted effect of over 15% in size
Outline: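 Wild-type HepG2 cells (2,000/well) were settled 5 h at 37 C, 5% CO2, then exposed to compounds in DMSO for 17 h. Caspase-3/7 activity was read by luminescence 30 min after adding Caspase-Glo 3/7 reagent at room temperature.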

[15] = target: Cytochrome P450 2D6 (Homo sapiens) (UniProt P10635); assay: Cytochrome P450 Family 2 Subfamily D Member 6 (CYP2D6) small molecule antagonists: luciferase reporter qHTS assay (AID 1671196); further: nearly all actives have a fitted effect of over 50% in size; further: potency means the concentration at half of the fitted maximal effect
Cytochrome P450 2D6 (Homo sapiens), sequence (P10635 whole entry, looked up): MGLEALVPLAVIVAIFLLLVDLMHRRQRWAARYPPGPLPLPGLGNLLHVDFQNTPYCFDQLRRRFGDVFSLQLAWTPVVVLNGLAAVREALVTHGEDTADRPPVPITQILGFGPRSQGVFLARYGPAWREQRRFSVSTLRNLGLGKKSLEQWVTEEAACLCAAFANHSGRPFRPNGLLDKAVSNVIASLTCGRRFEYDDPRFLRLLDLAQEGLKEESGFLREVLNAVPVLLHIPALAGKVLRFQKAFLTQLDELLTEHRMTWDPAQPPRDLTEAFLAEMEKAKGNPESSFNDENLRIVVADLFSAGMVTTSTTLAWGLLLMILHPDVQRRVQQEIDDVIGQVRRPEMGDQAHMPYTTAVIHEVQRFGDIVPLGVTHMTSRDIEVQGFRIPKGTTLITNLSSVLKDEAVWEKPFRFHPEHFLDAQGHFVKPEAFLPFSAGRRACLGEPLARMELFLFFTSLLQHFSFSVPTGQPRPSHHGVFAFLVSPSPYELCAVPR
Outline: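 Cell-free P450-Glo system: CYP2D6 with proluciferin substrate was pre-incubated with compound for 10 min, then reacted with NADPH regeneration for 1 h at room temperature. Luciferin product was detected after 20 min, and data were reported as relative luminescence units.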

[16] = target: Thyrotropin-releasing hormone receptor (Homo sapiens) (UniProt P34981); assay: qHTS assay to identify small molecule antagonists of the thyrotropin-releasing hormone receptor (TRHR) signaling pathway (AID 1346877; active means well fitted inhibition curve with a large enough effect in the repeat runs, not every such curve was filed as active; further: series mostly up to about 51 µM)
Thyrotropin-releasing hormone receptor (Homo sapiens), sequence (P34981 whole entry, looked up): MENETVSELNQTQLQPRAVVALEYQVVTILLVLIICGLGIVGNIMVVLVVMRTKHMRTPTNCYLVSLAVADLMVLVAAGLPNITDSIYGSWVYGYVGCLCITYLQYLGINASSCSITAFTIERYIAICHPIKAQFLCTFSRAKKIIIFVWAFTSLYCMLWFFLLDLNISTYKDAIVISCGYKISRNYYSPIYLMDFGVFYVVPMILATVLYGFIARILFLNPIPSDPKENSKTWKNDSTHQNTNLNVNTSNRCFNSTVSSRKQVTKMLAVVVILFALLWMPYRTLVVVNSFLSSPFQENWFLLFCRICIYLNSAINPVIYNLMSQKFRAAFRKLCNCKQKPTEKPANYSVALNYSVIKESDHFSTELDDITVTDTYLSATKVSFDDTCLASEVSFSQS
Outline: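 TRHR-expressing HEK293 cells loaded with calcium dye for 2 h at 37 C; compounds pre-incubated 5 min at room temperature before TRH challenge at 1 nM final. Intracellular calcium fluorescence read kinetically for 3 min; 15 concentrations in triplicate.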

[17] = target: Thyrotropin-releasing hormone receptor (Homo sapiens) (UniProt P34981); assay: qHTS assay to identify small molecule agonists of the thyrotropin-releasing hormone receptor (TRHR) signaling pathway (AID 1346891; calls by dose curve; further: series mostly up to about 58 µM)
Outline: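 Readout was intracellular calcium fluorescence in TRHR-Hek293 cells. Cells were incubated 18 h, dye-loaded 2 h at 37 °C, and treated with compound in agonist mode.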

[18] = target: Nuclear receptor subfamily 1 group I member 2 (Rattus norvegicus) (UniProt Q9R1A7); assay: Rat pregnane X receptor (rPXR) activation by small molecules, qHTS assay (AID 1346983); conditions: rPXR luciferase reporter cells, One-Glo luminescence, 24 h; max activation: stronger effect = higher value; further: nearly all actives have a fitted effect of over 20% in size
Nuclear receptor subfamily 1 group I member 2 (Rattus norvegicus), sequence (Q9R1A7 whole entry, looked up): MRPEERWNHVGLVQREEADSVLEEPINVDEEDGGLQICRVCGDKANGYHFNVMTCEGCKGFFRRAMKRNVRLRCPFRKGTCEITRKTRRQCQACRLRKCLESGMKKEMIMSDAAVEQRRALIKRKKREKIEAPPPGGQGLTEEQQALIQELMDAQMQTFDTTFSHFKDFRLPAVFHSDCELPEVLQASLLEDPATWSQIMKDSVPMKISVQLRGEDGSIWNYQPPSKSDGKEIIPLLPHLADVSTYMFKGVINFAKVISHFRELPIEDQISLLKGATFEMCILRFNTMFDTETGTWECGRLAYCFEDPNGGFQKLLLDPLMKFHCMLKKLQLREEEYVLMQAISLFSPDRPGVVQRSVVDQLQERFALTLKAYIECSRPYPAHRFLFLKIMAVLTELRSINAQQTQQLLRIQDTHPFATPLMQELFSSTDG
Outline: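 Cell-based rPXR luciferase reporter assay, 2,000 cells per well, rested 5hr at 37 C before compound addition in DMSO, then 24 hr at 37 C. One-Glo reagent was added and luminescence read after 30 min at room temperature.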

[19] = target: Nuclear receptor subfamily 1 group I member 2 (Homo sapiens) (UniProt O75469); assay: Human pregnane X receptor (PXR) activation by small molecules, qHTS assay (AID 1346985); further: nearly all actives have a fitted effect of over 40% in size
Outline: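 DPX-2 cells (HepG2 co-transfected with a PXR response element and a CYP3A4-promoter luciferase construct) were seeded at 2,000 per well, rested 5 hr at 37C, then exposed to DMSO-dissolved compounds for 24 hr. Activation was read as luciferase luminescence.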

[20] = target: Nuclear receptor subfamily 1 group I member 2 (Homo sapiens) (UniProt O75469); assay: CYP3A4 induction through human pregnane X receptor (PXR) by small molecules, qHTS assay (AID 1346984); further: nearly all actives have a fitted effect of over 40% in size
Outline: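 DPX-2 HepG2 cells carrying a PXR response element and CYP3A4-promoter luciferase construct, treated with compounds 24 hr at 37C. Then P450-Glo CYP3A4 Luciferin-IPA substrate (3uM final) for 3 hr at 37C, One-Glo added, luminescence read.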

Row | SMILES | Potency [1] | Potency [2] | Potency [3] | Potency [4] | outcome [5] | outcome [6] | outcome [7] | Potency [8] | Potency [9] | Potency [10] | Potency [11] | Potency [12] | Potency [13] | Potency [14] | Potency [15] | outcome [16] | outcome [17] | max activation [18] | Potency [19] | Potency [20]
1 | COc1ccc(/C(C)=C/C(=O)O)c(OC)c1 | inactive | inactive | inactive | inactive | inactive | inactive | inactive | inactive | inactive | inactive | inactive | inactive | inactive |  |  |  |  |  |  | 
2 | CC(CC(C#N)(c1ccccc1)C(C)C)N(C)C (centres undefined) | inactive | inactive | inactive | inactive | inactive | inactive | inactive | inactive |  | inactive | inactive | inactive | inactive | inactive | 15.5 µM (active) |  |  |  |  | 
3 | CCOC(OCC)OCC | inactive | inactive | inactive | inactive | inactive | inactive | inactive |  | inactive | inactive | inactive | inactive | inactive | inactive | inactive |  |  |  |  | 
4 | O=C(NC1CCN(CCc2c[nH]c3ccccc23)CC1)c1ccccc1 | inactive | inactive | inactive | inactive | inactive | inactive | inactive |  |  | inactive | inactive | inactive | inactive | inactive | 1.95 µM (active) | inactive | inactive | -9.19% | inactive | 
5 | FC1(F)C(F)(F)C(F)(F)C2(F)C(F)(C1(F)F)C(F)(F)C(F)(F)C1(F)C(F)(F)C(F)(F)C(F)(F)C(F)(F)C12F (centres undefined) | inactive | inactive | inactive | inactive | inactive | inactive | inactive | inactive |  | inactive |  | inactive | inactive | inactive | inactive |  |  |  |  | 
6 | O=C1C=CCCC1 | inactive | inactive | inactive | inactive | inactive | inactive | inactive | inactive | inactive | inactive | inactive | inactive | inactive |  | inactive |  |  |  |  | 
7 | COc1ccnc2c1CCCCC2S(=O)c1nc2ccccc2[nH]1 (centres undefined) | inactive | inactive | inactive | inactive | inactive | inactive | inactive |  | inactive | inactive |  | 29.8 µM (active) | 8.71 µM (active) | inactive | 0.436 µM (active) | inactive | inactive |  |  | 
8 | COc1cccc([C@H](O)C2CCN(CCc3ccc(F)cc3)CC2)c1OC | inactive | inactive | inactive | inactive | inactive | inactive |  |  | inactive |  | inactive | inactive |  | inactive | 2 µM (active) | inactive | inactive |  |  | 
9 | NC(=O)c1cc[n+](CC2=C(C(=O)[O-])N3C(=O)[C@@H](NC(=O)Cc4cccs4)[C@H]3SC2)cc1 | inactive | inactive | inactive | inactive | inactive | inactive | inactive | inactive | inactive |  | inactive | inactive | inactive | inactive |  |  |  | -2.94% | inactive | inactive
